Assay results as given in PubChem BioAssay (NCATS).
Records with an inconclusive call do not appear. Calls of active or inactive are those of the source. Unless noted, calls come from the whole dose curve; as a rule, active = well fitted curve in either direction with a large enough effect (not every such curve was filed as active); inconclusive = small, poorly fitted or top-dose-only effect, or another doubt; inactive = flat fitted curve, though single readings scatter.

Columns and labels:
[1] = target: Lysosomal acid glucosylceramidase (Homo sapiens) (UniProt P04062); experiment: Glucocerebrosidase-p2 (AID 348; in the data active = potency below about 10 µM; note: potency is the fitted concentration of half-maximal effect); settings: purified GBA, blue fluorogenic substrate, 40 min
How it was run: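 Compounds titrated from 0.6 nM upwards against 0.2 nM enzyme in pH 5.9 citric acid/KH2PO4, taurocholate, tween-20; blue fluorogenic substrate 80 uM, 40 min room temperature, stopped and read Ex 365/Em 440 for AC50.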

[2] = AP1 Signaling Pathway (AID 357); settings: ME-180 AP-1-bla reporter, EGF-induced, beta-lactamase ratio, 5 h; at 7.69 µM (top of the series) unless noted; note: % is set by controls: 0 for no effect and ±100 for the full control effect
How it was run: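 ME-180 cells with beta-lactamase reporter under AP-1 response element, stimulated with EC50 EGF; compounds tested in titration series, 5 h at 37 °C. CCF4 substrate added 2.5 h at room temperature; 460/530 nm emission ratio gave %activity and AC50.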

[3] = NFAT Signaling Pathway (AID 444); settings: Jurkat NFAT-bla M1, carbachol, beta-lactamase ratio, 5 h; at 7.69 µM (top of the series) unless noted;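 note: carbachol stimulus at about its EC50 of 1 µM final; % is set by controls: 0 for no effect and ±100 for the full control effect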
How it was run: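 Jurkat cells with NFAT-driven β-lactamase reporter and co-expressed M1 receptor, stimulated with carbachol (final 1 uM, ~EC50), compound titration, 5 h at 37 °C. CCF4 loaded 1 h at RT; 460/530 nm ratio gave %activity and AC50.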

[4] = Stat Signaling Pathway (AID 446); settings: ME-180 (cervical carcinoma) SIE beta-lactamase reporter, IL-6 stimulated, 5 h; at 7.69 µM (top of the series) unless noted;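 note: ME-180 cervical cancer cells given 40 pM IL-6 alongside compound; SIE-controlled beta-lactamase reporter measured as 460/530 nm FRET emission ratio; % is set by controls: 0 for no effect and ±100 for the full control effect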
How it was run: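 IL-6/STAT signaling read in ME-180 cells via an SIE beta-lactamase reporter. Stimulus was 40 pM IL-6 (its AC50) for 5 hrs, so both activation and inhibition register.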

[5] = target: Glucocorticoid receptor (Homo sapiens) (UniProt P04150); experiment: GR-GFP Redistribution (AID 450;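 active = compounds whose dose series gives a full or clear partial fitted curve of increased nuclear translocation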; note: potency is the fitted concentration of half-maximal effect); settings: U2OS GR-GFP nuclear translocation, laser cytometry, 2 h
[6] = target: Glucocorticoid receptor (Homo sapiens) (UniProt P04150); experiment: GR-EFC Redistribution (AID 451; calls by dose curve; note: potency is the fitted concentration of half-maximal effect); settings: CHO-K1 GR-EFC translocation, beta-gal luminescence, 2 h
How it was run: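 CHO-K1 cells expressing nuclear EA and GR-ED fragments of b-gal; compounds titrated up to 46 uM final, 2 h at 37 C. GR nuclear translocation read as complemented b-gal luminescence after 1 h RT detection.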

[7] = target: Mitogen-activated protein kinase 10 (Mus musculus) (UniProt Q61831); experiment: JNK3 AlphaScreen Assay (AID 530); settings: JNK3 lysate, c-Jun phosphorylation; series mostly up to 57.1 µM;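 note: kinase came from lysate of stimulated human HepG2 cells; signal reports phosphorylation of biotinylated GST-cJun 1-79 at Ser73 with 10 µM ATP; % is set by controls: 0 for no effect and ±100 for the full control effect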
How it was run: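 qHTS format: compounds tested as titrations against IL-1beta/TNF-alpha-activated HepG2 lysate JNK3 with biotin-GST-cJun substrate and 10 uM ATP at room temperature. Loss of anti-phospho-cJun AlphaScreen signal indicates inhibition.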

[8] = target: 3',5'-cyclic-AMP phosphodiesterase 4B (Homo sapiens) (UniProt Q07343); experiment: qHTS Assay for Inhibitors of PDE-IV (AID 607; active = well fitted activation curve with a large enough effect in the main read-out, with a control signal flat, not every such curve was filed as active; note: % of control where 0% means no effect); settings: HEK293 ACTOne CNG channel cells, membrane potential fluorescence; series mostly up to 22.9 µM
How it was run: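 Live HEK293 cells with a modified cyclic nucleotide-gated (CNG) channel report intracellular cAMP via membrane-potential dye fluorescence (ex 535/em 590 nm). Endogenous PDE-IV was targeted. Compounds were tested at up to 22.9 uM final; RO 20-1724 100 uM served as control.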

[9] = Confirmation and Secondary Assay for Modulators of Hemoglobin Beta Chain Splicing at IVS2 654 locus (AID 910; active = well fitted curve in the direction sought with a large enough effect; an effect the other way counts as inactive or inconclusive;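 note: HeLa cells stably carrying EGFP split by mutant beta-globin IVS2-654 intron; % of control where 0% means no effect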); settings: HeLa EGFP-654 splicing reporter, GFP fluorescence, 48 h; series mostly up to 38.3 µM
How it was run: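 HeLa cells stably expressing EGFP interrupted by β-globin IVS2-654 intron, seeded overnight in Opti-MEM/2% FCS, then treated 2 days at 37 °C. Restored splicing read as total peak GFP intensity per well by laser scanning cytometry (488 nm excitation, 500–520 nm emission); 500 nM antisense PNA as control.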

[10] = Confirmation and Secondary Assay for Modulators of Hemoglobin Beta Chain Splicing at IVS2 705 locus (AID 930; active = well fitted curve in the direction sought with a large enough effect; an effect the other way counts as inactive or inconclusive;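 note: HeLa cells stably expressing the EGFP-705 splicing reporter; GFP fluorescence per well restored by corrected splicing of the IVS2-705 intron in EGFP; % of control where 0% means no effect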); settings: HeLa EGFP-705 splicing reporter, GFP fluorescence, 48 h; series mostly up to 38.3 µM
How it was run: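 HeLa IVS2-705 EGFP reporter cells, 500/well, compound 2 d at 37C; correct splicing yields fluorescent EGFP. Control: 500 nM antisense PNA. Read-out: total peak GFP intensity.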

[11] = qHTS Assay for Lipid Storage Modulators (AID 1519; calls by dose curve); settings: Drosophila S3 cells, BODIPY lipid droplet/cell ratio, laser cytometry, cells loaded with oleic acid; for activity change, negative = inhibition: at 57.5 µM (top of the series)
How it was run: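 Cells seeded at 5,000 per well were treated with compounds over a concentration series and loaded with oleic acid (400 uM, as added). Lipid droplet fluorescence (488 nm excitation, 500-530 nm channel) was read by laser-scanning cytometry and normalized to 20 uM Triacsin C.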

[12] = target: Ubiquitin carboxyl-terminal hydrolase 1 (Homo sapiens) (UniProt O94782); experiment: Inhibitors of USP1/UAF1: Pilot qHTS (AID 504865; active = well fitted curve in the direction sought with a large enough effect; an effect the other way counts as inactive or inconclusive;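 note: rhodamine fluorescence freed from ubiquitin-rhodamine substrate followed over time; top concentration of the series differs between compounds; % is set by controls: 0 for no effect and ±100 for the full control effect; nearly all actives have a fitted effect of over 35% in size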); settings: purified USP1/UAF1, Ub-rhodamine cleavage fluorescence; series mostly up to 54.9 µM
How it was run: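 USP1/UAF1 complex at 1 nM preincubated 15 min at room temperature with compound, then Ub-Rho substrate added at 150 nM final. Fluorescence (480/540 nm) read kinetically in 50 mM HEPES pH 7.8, 0.5 mM EDTA, 1 mM TCEP, 0.1 mg/ml BSA, 0.01% Tween-20.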

[13] = Primary qHTS for small molecule stabilizers of the endoplasmic reticulum resident proteome: Secreted ER Calcium Modulated Protein (SERCaMP) assay (AID 1508630; active = well fitted curve in the direction sought with a large enough effect; an effect the other way counts as inactive or inconclusive; note: % is set by controls: 0 for no effect and ±100 for the full control effect); settings: SH-SY5Y GLuc-SERCaMP (Gaussia luciferase released on ER calcium loss) secretion, thapsigargin, luminescence; series mostly up to 38.4 µM
How it was run: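 GLuc-SERCaMP-expressing SH-SY5Y cells, pretreated 16 h with compound, are challenged with thapsigargin to empty ER calcium stores; after 4 h, coelenterazine is added directly to the medium and luminescence is imaged.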

[14] = target: Cytochrome P450 1A2 (Homo sapiens) (UniProt P05177); experiment: p450-cyp1a2 (AID 410; calls by dose curve;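 note: -100% = full effect of reference inhibitor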); settings: recombinant CYP1A2, luciferin-ME demethylation, luminescence; series mostly up to 57 µM
How it was run: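 Inhibition was calculated relative to 57 uM furafylline (full inhibition). The reaction used human CYP1A2 at 20nM with Luciferin-ME at its Km, 100uM, driven by an NADPH-regenerating system for 60 min at room temperature.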

[15] = target: Cytochrome P450 3A4 (Homo sapiens) (UniProt P08684); experiment: qHTS Assay for Activators of Cytochrome P450 3A4 (AID 885; active = well fitted curve in the direction sought with a large enough effect; an effect the other way counts as inactive or inconclusive; note: nearly all actives have a fitted effect of over 65% in size); settings: recombinant CYP3A4, Luciferin-PPXE luminescence, 60 min; series mostly up to 57.1 µM
How it was run: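 Quantitative HTS format: compounds preincubated with 20nM human CYP3A4 and Luciferin-PPXE substrate at KM, reaction started by NADPH regeneration, stopped after 60 min, luciferase luminescence read 20 min later.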

[16] = target: Cytochrome P450 2D6 (Homo sapiens) (UniProt P10635); experiment: qHTS Assay for Inhibitors and Substrates of Cytochrome P450 2D6 (AID 891; active = well fitted curve in the direction sought with a large enough effect; an effect the other way counts as inactive or inconclusive; note: potency is the fitted concentration of half-maximal effect; nearly all actives have a fitted effect of over 60% in size); settings: recombinant CYP2D6, luciferin-ME EGE luminescence; series mostly up to 57.1 µM
How it was run: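 Human CYP2D6 (5 nM) with 30 uM Luciferin-ME EGE (at Km) in 100 mM KPO4, compound preincubated 10 min, then NADPH regeneration system for 60 min at room temperature. Luciferin read by luminescence; normalized to 1.43 uM quinidine.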

[17] = measured here: cell count channel max response
[18] = measured here: lipid channel max response

Glucocorticoid receptor (Homo sapiens), sequence (P04150 whole entry, looked up, the tested form may be a part): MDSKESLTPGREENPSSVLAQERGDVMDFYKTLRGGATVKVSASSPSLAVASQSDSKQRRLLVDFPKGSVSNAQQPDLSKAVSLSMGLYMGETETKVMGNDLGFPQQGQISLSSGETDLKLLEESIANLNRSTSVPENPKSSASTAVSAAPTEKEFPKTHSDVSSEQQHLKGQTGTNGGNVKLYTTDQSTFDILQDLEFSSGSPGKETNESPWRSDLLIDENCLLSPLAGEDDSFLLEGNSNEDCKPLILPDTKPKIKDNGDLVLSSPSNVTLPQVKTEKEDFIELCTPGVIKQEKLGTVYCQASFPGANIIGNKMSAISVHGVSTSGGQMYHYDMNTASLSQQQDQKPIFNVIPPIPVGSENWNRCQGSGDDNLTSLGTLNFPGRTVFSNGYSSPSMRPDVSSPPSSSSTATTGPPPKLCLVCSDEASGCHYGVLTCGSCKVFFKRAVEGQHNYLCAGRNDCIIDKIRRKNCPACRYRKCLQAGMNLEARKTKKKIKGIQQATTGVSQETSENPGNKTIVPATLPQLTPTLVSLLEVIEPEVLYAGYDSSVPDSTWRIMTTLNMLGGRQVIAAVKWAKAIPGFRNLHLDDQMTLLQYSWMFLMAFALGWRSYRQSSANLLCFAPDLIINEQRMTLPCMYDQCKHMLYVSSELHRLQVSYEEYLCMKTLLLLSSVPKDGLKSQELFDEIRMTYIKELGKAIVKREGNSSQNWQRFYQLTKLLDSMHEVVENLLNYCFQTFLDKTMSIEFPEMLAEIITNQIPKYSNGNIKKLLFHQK
Lysosomal acid glucosylceramidase (Homo sapiens), sequence (P04062 whole entry, looked up): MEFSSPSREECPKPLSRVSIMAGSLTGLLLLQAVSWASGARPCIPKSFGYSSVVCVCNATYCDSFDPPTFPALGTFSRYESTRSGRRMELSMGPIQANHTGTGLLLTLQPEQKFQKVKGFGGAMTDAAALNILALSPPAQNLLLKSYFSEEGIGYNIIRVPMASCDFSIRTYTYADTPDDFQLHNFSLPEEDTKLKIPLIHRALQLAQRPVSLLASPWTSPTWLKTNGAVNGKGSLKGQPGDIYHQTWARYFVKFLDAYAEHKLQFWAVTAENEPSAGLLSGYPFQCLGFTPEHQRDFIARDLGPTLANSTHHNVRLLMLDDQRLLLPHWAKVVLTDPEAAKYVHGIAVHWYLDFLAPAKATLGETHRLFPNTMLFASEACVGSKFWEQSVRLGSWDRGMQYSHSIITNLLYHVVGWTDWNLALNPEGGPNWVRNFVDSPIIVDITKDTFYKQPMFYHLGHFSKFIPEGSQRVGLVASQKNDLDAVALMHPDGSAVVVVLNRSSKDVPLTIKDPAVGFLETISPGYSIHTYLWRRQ
3',5'-cyclic-AMP phosphodiesterase 4B (Homo sapiens), sequence (Q07343 whole entry, looked up): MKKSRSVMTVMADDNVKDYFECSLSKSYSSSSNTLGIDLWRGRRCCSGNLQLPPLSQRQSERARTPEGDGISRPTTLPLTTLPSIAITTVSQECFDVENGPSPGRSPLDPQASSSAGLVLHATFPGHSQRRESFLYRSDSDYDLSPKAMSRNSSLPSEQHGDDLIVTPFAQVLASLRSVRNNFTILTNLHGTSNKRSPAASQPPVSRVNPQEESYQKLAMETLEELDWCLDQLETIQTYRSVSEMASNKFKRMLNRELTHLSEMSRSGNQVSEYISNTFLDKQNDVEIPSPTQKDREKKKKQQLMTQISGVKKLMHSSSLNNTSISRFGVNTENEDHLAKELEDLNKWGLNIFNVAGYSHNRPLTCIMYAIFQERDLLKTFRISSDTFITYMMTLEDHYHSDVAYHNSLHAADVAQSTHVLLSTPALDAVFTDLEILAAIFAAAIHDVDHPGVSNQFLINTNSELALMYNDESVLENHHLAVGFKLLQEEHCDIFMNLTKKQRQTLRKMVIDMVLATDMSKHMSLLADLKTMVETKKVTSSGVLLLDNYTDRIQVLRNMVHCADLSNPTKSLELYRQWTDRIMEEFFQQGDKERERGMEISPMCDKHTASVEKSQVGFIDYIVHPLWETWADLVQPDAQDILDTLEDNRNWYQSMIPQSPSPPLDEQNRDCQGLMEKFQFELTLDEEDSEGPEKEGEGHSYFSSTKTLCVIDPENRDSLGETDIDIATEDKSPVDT
Ubiquitin carboxyl-terminal hydrolase 1 (Homo sapiens), sequence (O94782 whole entry, looked up): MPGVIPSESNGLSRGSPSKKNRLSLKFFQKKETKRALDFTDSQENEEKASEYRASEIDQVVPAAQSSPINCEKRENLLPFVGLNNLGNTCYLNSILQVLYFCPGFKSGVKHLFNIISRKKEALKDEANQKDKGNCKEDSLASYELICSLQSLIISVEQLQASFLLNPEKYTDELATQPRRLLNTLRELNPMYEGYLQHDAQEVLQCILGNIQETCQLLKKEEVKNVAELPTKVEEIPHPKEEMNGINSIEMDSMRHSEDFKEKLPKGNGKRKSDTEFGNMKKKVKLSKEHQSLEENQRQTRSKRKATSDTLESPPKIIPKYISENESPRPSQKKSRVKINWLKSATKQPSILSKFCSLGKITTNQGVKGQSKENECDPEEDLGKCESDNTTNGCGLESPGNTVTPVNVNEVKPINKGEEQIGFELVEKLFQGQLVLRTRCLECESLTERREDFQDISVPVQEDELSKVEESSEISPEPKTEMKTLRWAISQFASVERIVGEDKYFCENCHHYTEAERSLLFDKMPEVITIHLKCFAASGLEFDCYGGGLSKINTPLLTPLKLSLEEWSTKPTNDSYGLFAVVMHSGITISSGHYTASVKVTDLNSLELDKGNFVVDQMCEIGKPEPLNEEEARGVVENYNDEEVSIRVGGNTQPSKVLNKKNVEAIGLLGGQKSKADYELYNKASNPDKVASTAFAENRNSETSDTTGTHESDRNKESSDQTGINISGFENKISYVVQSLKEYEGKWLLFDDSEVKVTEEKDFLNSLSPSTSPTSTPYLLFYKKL
Cytochrome P450 1A2 (Homo sapiens), sequence (P05177 whole entry, looked up): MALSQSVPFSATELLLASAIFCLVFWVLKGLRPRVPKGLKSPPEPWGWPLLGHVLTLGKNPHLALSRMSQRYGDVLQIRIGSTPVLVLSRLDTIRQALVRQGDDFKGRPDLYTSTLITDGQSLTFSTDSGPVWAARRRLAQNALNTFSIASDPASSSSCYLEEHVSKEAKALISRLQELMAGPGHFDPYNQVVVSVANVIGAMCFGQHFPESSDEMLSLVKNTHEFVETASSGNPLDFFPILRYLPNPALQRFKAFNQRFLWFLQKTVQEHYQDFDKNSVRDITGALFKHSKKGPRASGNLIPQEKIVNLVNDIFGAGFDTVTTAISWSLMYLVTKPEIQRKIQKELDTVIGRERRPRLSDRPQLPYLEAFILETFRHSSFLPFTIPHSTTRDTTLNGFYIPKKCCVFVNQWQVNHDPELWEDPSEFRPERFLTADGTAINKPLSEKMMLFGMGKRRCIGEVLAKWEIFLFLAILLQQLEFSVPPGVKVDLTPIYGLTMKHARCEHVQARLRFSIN
Cytochrome P450 2D6 (Homo sapiens), sequence (P10635 whole entry, looked up): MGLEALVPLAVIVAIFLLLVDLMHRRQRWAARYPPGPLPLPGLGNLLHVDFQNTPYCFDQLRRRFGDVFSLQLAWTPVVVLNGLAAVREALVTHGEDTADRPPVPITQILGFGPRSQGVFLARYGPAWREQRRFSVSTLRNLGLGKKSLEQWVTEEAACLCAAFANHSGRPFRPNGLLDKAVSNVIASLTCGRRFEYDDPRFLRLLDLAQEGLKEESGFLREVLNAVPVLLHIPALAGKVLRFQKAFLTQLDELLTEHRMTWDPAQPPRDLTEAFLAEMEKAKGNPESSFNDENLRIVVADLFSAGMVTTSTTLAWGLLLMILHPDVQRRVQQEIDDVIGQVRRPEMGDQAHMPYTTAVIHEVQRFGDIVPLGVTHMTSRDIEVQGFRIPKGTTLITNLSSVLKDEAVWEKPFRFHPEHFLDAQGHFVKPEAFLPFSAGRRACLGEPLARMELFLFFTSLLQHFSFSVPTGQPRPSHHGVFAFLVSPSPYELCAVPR
Cytochrome P450 3A4 (Homo sapiens), sequence (P08684 whole entry, looked up): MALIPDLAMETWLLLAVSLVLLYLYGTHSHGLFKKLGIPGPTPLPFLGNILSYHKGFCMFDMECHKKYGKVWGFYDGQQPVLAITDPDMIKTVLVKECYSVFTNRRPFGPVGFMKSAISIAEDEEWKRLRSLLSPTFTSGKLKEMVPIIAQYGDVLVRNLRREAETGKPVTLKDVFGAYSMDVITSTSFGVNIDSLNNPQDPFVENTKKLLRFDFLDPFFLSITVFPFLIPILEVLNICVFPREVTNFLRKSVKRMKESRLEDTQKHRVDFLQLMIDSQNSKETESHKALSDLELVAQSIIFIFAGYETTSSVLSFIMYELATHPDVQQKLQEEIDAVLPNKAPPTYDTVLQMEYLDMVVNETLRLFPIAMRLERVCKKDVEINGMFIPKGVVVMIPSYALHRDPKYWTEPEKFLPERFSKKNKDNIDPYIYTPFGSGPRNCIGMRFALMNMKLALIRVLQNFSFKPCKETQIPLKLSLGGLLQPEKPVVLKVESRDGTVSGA

CC(=O)NCCNc1nc(-c2ccccc2CN(C)C)nc2ccccc12
18.7%: max response [11, 18]
13.1%: max response [11, 17]
inactive: Potency [1] > 11.4 µM | activity change, negative = inhibition [2] 6.16% | activity change, negative = inhibition [3] 2.15% | activity, negative = inhibition [4] 13.7% | Potency [5] > 46 µM | Potency [6] > 46 µM | Potency [7] | Potency [8] | Potency [9] | outcome [10] | activity change, negative = inhibition [11] 5.82% | Potency [12] | outcome [13]

Cc1cccc(CNc2ncnc3ccc(-c4ccccc4C#N)cc23)c1
4.86%: max response [11, 18]
4.98%: max response [11, 17]
inactive: Potency [1] > 11.4 µM | activity change, negative = inhibition [2] -28.4% | activity change, negative = inhibition [3] 12.9% | activity, negative = inhibition [4] -7.62% | Potency [5] > 46 µM | Potency [6] > 46 µM | Potency [7] | Potency [9] | activity change, negative = inhibition [11] 0.748% | outcome [13]

CC(=O)N1CCC[C@@]2(CCN(C(=O)Nc3ccccc3)C2)C1
-12.3%: max response [11, 17]
-5.99%: max response [11, 18]
inactive: Potency [1] > 11.4 µM | activity change, negative = inhibition [2] 10.4% | activity change, negative = inhibition [3] 22.8% | activity, negative = inhibition [4] -3.7% | Potency [6] > 46 µM | Potency [7] | Potency [8] | activity change, negative = inhibition [11] 3.44% | outcome [13]

COc1ccccc1CN1CCCC2(CCN(C(=O)c3cnccn3)CC2)C1
inactive: Potency [1] > 11.4 µM | activity change, negative = inhibition [2] 4.14% | Potency [14] | Potency [6] > 46 µM | Potency [7] | Potency [8] | Potency [15] | activity change, negative = inhibition [11] 3.91% | outcome [13]
active: Potency [16] 3.98 µM
-6.38%: max response [11, 17]
0.432%: max response [11, 18]

O=C(Nc1cccc(F)c1)N1CC2(CCN(C(=O)c3cccc(F)c3)CC2)C1
1.76%: max response [11, 17]
6.4%: max response [11, 18]
inactive: Potency [1] > 11.4 µM | activity change, negative = inhibition [2] -21.6% | activity change, negative = inhibition [3] 22.7% | activity, negative = inhibition [4] -4.12% | Potency [6] > 46 µM | Potency [7] | Potency [8] | activity change, negative = inhibition [11] 1.48% | outcome [13]

COc1cccc(-c2cc(NCc3cccc(C)c3)ncn2)c1
inactive: Potency [1] > 11.4 µM | activity change, negative = inhibition [2] -1.98% | activity change, negative = inhibition [3] -3.2% | activity, negative = inhibition [4] -11.9% | Potency [5] > 46 µM | Potency [6] > 46 µM | Potency [7] | activity change, negative = inhibition [11] -15.5% | outcome [13]
-6.01%: max response [11, 18]
8.52%: max response [11, 17]

c1cncc(-c2nccc(-n3ccnc3)n2)c1
3.87%: max response [11, 17]
13.2%: max response [11, 18]
inactive: Potency [1] > 11.4 µM | activity change, negative = inhibition [2] -19.4% | activity change, negative = inhibition [3] 1.68% | activity, negative = inhibition [4] -2.73% | Potency [5] > 46 µM | Potency [6] > 46 µM | Potency [7] | Potency [8] | Potency [9] | outcome [10] | activity change, negative = inhibition [11] 7.22% | Potency [12] | outcome [13]
